The campaign covered roughly 410,000 compounds. About 18,000 (4.4%) were called active. Not shown: some 7% with an inconclusive outcome. No stated cut-off is given here; in the data, active means activity change below about -60%; inconclusive means no clear call, values can overlap the other calls; inactive means above about -39%. Only a selection was taken, and actives are over-represented in it overall.
Assay: qHTS Assay for inhibitors of the human cytomegalovirus (HCMV)
Conditions: HFF cells, HCMV-luciferase reporter, 72 h; at 57.5 µM; stronger effect = lower value
How it was run: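 Human foreskin fibroblasts infected with luciferase-reporter HCMV at MOI 1 PFU/cell, compounds at two doses. Luciferase measured 72 h post infection; normalized to buffer-only basal and Salinomycin (10uM) controls.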
On the % scale 0 is the no-effect control and ±100 the full control effect.

| SMILES | activity change, negative = inhibition |
| --- | --- |
| COC(=O)c1ccccc1NS(=O)(=O)c1ccc2c(c1)CCCN2C(C)=O | -2.94% (inactive) |
| CCOc1ccc(-c2cc(C)n3nc(C(=O)Nc4ccc(C)c(C)c4)cc3n2)cc1 | -5.97% (inactive) |
| CSc1ncccc1C(=O)N1CCCC(CCC(=O)NCc2ccccc2F)C1 (stereo not given) | -1.95% (inactive) |
| COc1cccc(N2CCN(c3ccc4nnc(CCC(=O)N5CCN(C)CC5)n4n3)CC2)c1 | -14.4% (inactive) |
| O=C(NCc1ccc(Cl)cc1)c1ccc2c(c1)nnn2C1CCCC1 | -1.14% (inactive) |
| Cc1cccc(NC(=O)c2ccc(F)c(S(=O)(=O)N(C)C3CCCCC3)c2)c1 | -81.6% (active) |
| COCCNc1ncnc2c1c(-c1ccccc1)cn2-c1ccc(C)c(Cl)c1 | -33.4% (inactive) |
| CCC(=O)N1CCc2cc(CNC(=O)Nc3ccccc3Cl)ccc21 | 38.6% (inactive) |
| COc1ccc(-c2nn(CC(=O)NC3CCCC3)c3c2cnc2ccc(F)cc23)cc1 | 35.7% (inactive) |
| COc1cc(C2C(C(=O)OCCC#N)=C(C)NC3=C2S(=O)(=O)c2ccccc23)cc(OC)c1OC (stereo not given) | 2.51% (inactive) |
| Cc1nc(N)sc1-c1ccccc1 | -23.6% (inactive) |
| COc1cc(OC)c(NC(=O)Cc2ccc(-n3c(C)nc4cccnc43)cc2)cc1Cl | 0% (inactive) |
| O=C(Nc1cccc(S(=O)(=O)N2CCCCC2)c1)c1ccc2c(c1)OCO2 | -69% (active) |
| CCOC(=O)C1CCN(Cc2nnc(-c3cccc(Br)c3)o2)CC1 | -20.4% (inactive) |
| O=C(Cn1c(=O)n(Cc2ccccc2)c(=O)c2sc3ccccc3c21)Nc1ccccc1F | 20.5% (inactive) |
| CCOC(=O)c1c(CC(C)C)csc1/N=C/C1=C(O)CCCC1=O | -98.2% (active) |
| CCOc1cc(/C=C(\C#N)C(=O)Nc2ccccc2C)ccc1OCc1cc(=O)n2nc(CC)sc2n1 | -5.21% (inactive) |
| CCOC(=O)N1CCc2c(sc3c2C(=O)NC(c2ccccc2F)N3)C1 (stereo not given) | -3.15% (inactive) |
| NS(=O)(=O)c1ccc(CNC(=O)c2cnccn2)cc1 | 8.17% (inactive) |
| CCOc1ccc2c(c1)C(c1ccc(C)cc1)=NNC(c1ccc(C)cc1)=N2 | 9.03% (inactive) |
| Cc1ccc(NC(=O)CN(C)C(=O)Cn2nnc(-c3ccccc3)n2)cc1 | -24.5% (inactive) |
| CCOC(=O)C1=C(N)N(c2ccc(C)cc2)C2=C(C(=O)CCC2)C1c1cccs1 (stereo not given) | -86.5% (active) |
| CCCCNC(=O)c1nc(C2CCN(S(=O)(=O)c3ccc(F)c(F)c3)CC2)oc1-c1cccc(C(F)(F)F)c1 | 6.36% (inactive) |

| SMILES | activity change, negative = inhibition |
| --- | --- |
| CC(C)(C)OC(=O)NNc1c2ccccc2nc2ccccc12 | -89.2% (active) |
| CCOc1ccc(NC(=O)C2CCN(S(=O)(=O)c3cc(-c4noc(C)n4)ccc3C)CC2)cc1 | 10.9% (inactive) |
| CC(=O)N1CCCc2cc(S(=O)(=O)N3CCC(C(=O)NC4CCCCC4)CC3)ccc21 | 6.82% (inactive) |
| COc1ccc(CC(=O)N2CC(=O)Nc3ccc(Br)cc3C2c2ccc(F)cc2)cc1OC (stereo not given) | -3.53% (inactive) |
| O=C(Cc1ccc(F)cc1)N1CCN=C1SCc1cccc([N+](=O)[O-])c1 | 35.3% (inactive) |
| COCC(C)n1c(SCC(=O)NC2CCCCC2C)nc2ccccc2c1=O (stereo not given) | -19.2% (inactive) |
| COc1ccc(NC(=O)C2Cc3c(-c4cccc(NC(C)=O)c4)ccnc3O2)cc1OC (stereo not given) | -67.8% (active) |
| O=C(c1ccco1)n1nc(-c2ccc(Cl)cc2)nc1NCc1ccccc1 | -5.57% (inactive) |
| Cc1ccc(C)c(C(O)c2ncc(-c3cccc4ccccc34)[nH]2)c1 (stereo not given) | 4.52% (inactive) |
| CC1(C)N=C(SCc2ccccc2Cl)c2ccccc2N1 | 5.15% (inactive) |
| COc1ccccc1N1CCN(C2C(=O)c3ccccc3N2C(C)=O)CC1 (stereo not given) | 0% (inactive) |
| Cc1ccc(NC(=O)c2ccc(S(=O)(=O)NCC3CCCO3)cc2)cc1C (stereo not given) | 0.647% (inactive) |
| COC(=O)c1[nH]c2cccc(C)c2c1NC(=O)CN1CCCc2ccccc21 | 52.8% (inactive) |
| COc1cccc(-n2c(SCC(=O)NC3CCCCC3)nc3n[nH]c(C)c3c2=N)c1 | 28% (inactive) |
| CC1=C(C(=O)N(C(C)C)C(C)C)CC(CC(=O)NCCCCc2ccccc2)C(=O)N1CCC1=CCCCC1 (stereo not given) | -112% (active) |
| COc1ccc(-c2nc(-c3ccccc3)no2)c(OC)c1 | -60.9% (active) |
| COc1cccc(C(=O)Nc2c3c(nn2-c2cccc(C)c2C)CS(=O)(=O)C3)c1OC | -4.86% (inactive) |
| CSc1nc(-c2ccccc2Cl)nc2c1Cc1c(CO)cnc(C)c1O2 | 9.54% (inactive) |
| Cn1cc(C(=O)NCc2ccccc2F)cn1 | 3.61% (inactive) |
| COc1ccc(Cc2nnnn2CC(=O)O)cc1 | -17% (inactive) |
| Cc1cccc(NC(=S)N2CCC(O)CC2)c1C | -32.2% (inactive) |
| CCOC(=O)Nc1ccc2c(c1)N(C(=O)CN1CCN3CCCC3C1)c1ccccc1CC2 (stereo not given) | 74.9% (inactive) |
| Cc1ccc(C)c(N2CCN(C(=O)CCCCCn3c(=S)[nH]c4ccc(N5CCOCC5)cc4c3=O)CC2)c1 | -88.3% (active) |

| SMILES | activity change, negative = inhibition |
| --- | --- |
| O=C(c1cccc(F)c1)N1CCN(c2ccc([N+](=O)[O-])c3cccnc23)CC1 | -7.42% (inactive) |
| CC(C)(C)c1ccc(C(CC(=O)O)NS(=O)(=O)Cc2ccccc2)cc1 (stereo not given) | 30.5% (inactive) |
| COC(=O)c1ccc2c(c1)S(=O)(=O)NC2C (stereo not given) | 24.6% (inactive) |
| Cc1ccc(N2C(=O)C(CC(=O)Nc3cccc(F)c3)N(CCc3ccncc3)C2=O)cc1 (stereo not given) | -29.9% (inactive) |
| Cc1cc(=O)oc2cc(OC(C)C(=O)Nc3ccc(N4CCOCC4)cc3)ccc12 (stereo not given) | 5.98% (inactive) |
| CC(=O)Nc1ccc(C(=O)Nc2cccc(S(=O)(=O)NC3=NCCC3)c2)cc1 | -22.7% (inactive) |
| O=C(/C=C/c1ccccc1[N+](=O)[O-])OCC(=O)N1CCCC1 | 11.1% (inactive) |
| CCS(=O)(=O)c1nc(S(=O)(=O)c2ccc(C)cc2)c(NCc2ccc(Cl)cc2)s1 | -5.88% (inactive) |
| O=C(CNC(=O)c1ccco1)OCC(=O)c1ccccc1 | 49.6% (inactive) |
| Fc1cccc(-c2nc3c(N4CCOCC4)nccc3[nH]2)c1 | 6.37% (inactive) |
| CC(C)(C)C1CCc2c(sc3nc(SCC(N)=O)nc(N)c23)C1 (stereo not given) | -100% (active) |
| CCC(=C/c1sc2ccc3ccccc3c2[n+]1C)/C=C1\Sc2ccc3ccccc3c2N1C | -100% (active) |
| CC(C)NC(=O)N1CC(=O)N2[C@H](CO)[C@@H](c3ccc(Br)cc3)[C@H]2C1 | 1.46% (inactive) |
| O=C(Nc1cccc(Cl)c1)c1csnn1 | -2.8% (inactive) |
| COc1ccc(CNc2nc(-c3ccccc3)nn2C(=O)c2ccccc2OC)cc1 | -16.2% (inactive) |
| CCC(C(=O)Nc1cc(OC)ccc1OC)n1c(=O)c(C(F)(F)F)nc2ccccc21 (stereo not given) | -4.66% (inactive) |
| CCOc1cc(C(C(=O)NCC2CCCO2)N(C(=O)Cn2nnc3ccccc32)c2cccc(OC)c2)ccc1O (stereo not given) | -8.64% (inactive) |
| O=C(CN1CCN(C(=S)NC2CCCC2)CC1)Nc1ccc(Oc2ccccc2)cc1 | -79.5% (active) |
| Cc1c2cnn(-c3ccccc3)c(=O)c2c(C)n1C(C)C(=O)Nc1ccc(Br)cc1F (stereo not given) | -30.3% (inactive) |
| COc1ccc(C(CNC(=O)c2ccc(NS(=O)(=O)c3ccc(F)c(C)c3)cc2)N(C)C)cc1 (stereo not given) | -9.49% (inactive) |
| O=C(Cc1csc(Nc2nc(=S)[nH]c3ccccc23)n1)NCCCN1CCN(c2cccc(Cl)c2)CC1 | 2.37% (inactive) |
| NC1=CC(=O)C(=O)c2cccnc21 | -78.2% (active) |
| CC(=O)Nc1ccc(S(=O)(=O)N2CCN(CCCOc3cc(C)ccc3C)CC2)cc1 | -65.9% (active) |

| SMILES | activity change, negative = inhibition |
| --- | --- |
| COc1cc2nc(SCc3ccc(F)cc3)n3nc(CCn4c(C)nc5ccccc54)nc3c2cc1OC | -1.21% (inactive) |
| Cc1cccc(N=C2SC(C)CN2C(=O)CN2C(=O)NC3(CCCC3)C2=O)c1 (stereo not given) | 0.641% (inactive) |
| CCc1cccc(NC(=O)c2cc(-c3ccccc3)n[nH]2)c1 | 46.1% (inactive) |
| O=C(Nc1cccc(-c2cscn2)c1)C1CCN(Cc2ccsc2)CC1 | -33.6% (inactive) |
| COc1ccc2ncc3c(-c4ccc(C)c(C)c4)nn(CC(=O)NC4CCCC4)c3c2c1 | 14.2% (inactive) |
| Cn1c(=O)c2c(nc(SCC(=O)Nc3ccc(F)cc3)n2Cc2ccccc2)n(C)c1=O | 5.41% (inactive) |
| COc1cc(OC)cc(C(=O)NCCc2csc3nc(-c4ccccc4F)nn23)c1 | -6.5% (inactive) |
| NC(=O)c1ccc(NC(=O)COC(=O)c2c3c(nc4ccccc24)/C(=C\c2ccc4c(c2)OCO4)CCC3)cc1 | -90.6% (active) |
| Oc1ccccc1-c1cc(-c2ccc(Cl)cc2)n[nH]1 | -20.6% (inactive) |
| COc1ccc(S(=O)(=O)Nc2cccnc2)c(Cl)c1Cl | -8.35% (inactive) |
| Cc1ccc(F)cc1NC(=O)CCSc1nc(-c2ccco2)cc(C(F)(F)F)n1 | -17% (inactive) |
| COc1ccc(CCNc2ncnc3c2nnn3Cc2ccccc2)cc1 | -95.1% (active) |
| O=C1NC(Nc2nc3ccccc3s2)(C(F)(F)F)C(=O)N1C1CCCCC1 (stereo not given) | -63.1% (active) |
| COc1cccc(CNS(=O)(=O)c2csc(C(N)=O)c2)c1 | -30.1% (inactive) |
| Cc1cc(C)cc(NC(=O)c2cnc3sc(N4CCCC4)nn3c2=O)c1 | -28.7% (inactive) |
| Cc1ccc(NC(=O)N2CCC(c3nc4c(nnn4Cc4c(F)cccc4Cl)c(=O)[nH]3)CC2)cc1 | -65.5% (active) |
| Cc1cccc(N2CCN(C(=O)c3oc(=O)c4ccccc4c3-c3ccccc3)CC2)c1C | 4.74% (inactive) |
| COCC1CCCCN1C(=O)c1cc(COc2ccc(C)c(C)c2)on1 (stereo not given) | 50.2% (inactive) |
| Cc1ccnc(SCC(=O)Nc2cccc(S(=O)(=O)N3CCOCC3)c2)n1 | -25.4% (inactive) |
| CCC(CC)C(=O)N1CCc2cc(OC)c(OC)cc2C1COc1ccc(F)cc1 (stereo not given) | -15.5% (inactive) |
| Cc1ccc(C2C=C(c3ccc(Cl)cc3)Nc3nc(NC(=O)CCC(=O)O)nn32)cc1 (stereo not given) | -19.9% (inactive) |
